Data taken from PubChem BioAssay.
Activity calls are given as the source filed them.

Assays:
[1] = tested on: Plasmodium falciparum Sir2 (PF13_0152, Sir2A); assay: Plasmodium falciparum Sir2A binding compounds – biochemical, small-molecule microarray, 635 nm fluorescence, primary screen (AID 1098); settings: fluorescence 635 nm, higher = more signal;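 note: score merges spot fluorescence intensity with its signal-to-noise ratio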
[2] = probe aDKK1 binding to arrayed compounds – biochemical, biotinylated probe, 635/667 nm fluorescence, primary screen (AID 1099); settings: small-molecule microarray, higher = more signal;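 note: score merges 667nm spot fluorescence with signal to noise across triplicate slides; reference of the scale not given here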
[3] = probe aCHRDL2 binding to arrayed compounds – biochemical, biotinylated probe, 635/667 nm fluorescence, primary screen (AID 1100); settings: small-molecule microarray, higher = more signal
[4] = change in splice reporter luminescence, either direction, cell-based, HEK293, spliceosome inhibition project, primary screen (AID 1101); settings: HEK293 splicing luciferase reporter, 24 h, higher = more signal, called active from +8 up or from −8 down;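 note: HEK293 cells carrying a splicing-competent luciferase reporter gene; test concentration not given here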
[5] = target: Fibroblast growth factor 10 (Homo sapiens) (UniProt O15520); assay: compounds binding fibroblast growth factor 10 – biochemical, small-molecule microarray, 635 nm fluorescence, primary screen (AID 1102); settings: FGF10 binding, fluorescence 635 nm, higher = more signal
Fibroblast growth factor 10 (Homo sapiens), sequence (O15520 whole entry, looked up): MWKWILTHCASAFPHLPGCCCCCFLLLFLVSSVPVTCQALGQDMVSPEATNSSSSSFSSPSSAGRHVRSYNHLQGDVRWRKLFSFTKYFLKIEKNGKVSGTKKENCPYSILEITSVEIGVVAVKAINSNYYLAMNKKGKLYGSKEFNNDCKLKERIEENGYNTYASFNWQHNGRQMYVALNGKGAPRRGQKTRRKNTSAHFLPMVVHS

[6] = tested on: glycogen synthase kinase-3 (GSK3A per assay name; protocol says GSK3B); assay: compounds binding glycogen synthase kinase-3 – biochemical, small-molecule microarray, 635 nm fluorescence, GSK3A, primary screen (AID 1103); settings: fluorescence 635 nm, higher = more signal; note: the record names both GSK3A and GSK3B
[7] = target: Epidermal growth factor receptor (Homo sapiens) (UniProt P00533); assay: compounds binding epidermal growth factor receptor – biochemical, small-molecule microarray, 635 nm fluorescence, primary screen (AID 1104); settings: EGFR binding, higher = more signal;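 note: score merges 667 nm emission intensity with spot signal to noise over triplicate slides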
Epidermal growth factor receptor (Homo sapiens), sequence (P00533 whole entry, looked up): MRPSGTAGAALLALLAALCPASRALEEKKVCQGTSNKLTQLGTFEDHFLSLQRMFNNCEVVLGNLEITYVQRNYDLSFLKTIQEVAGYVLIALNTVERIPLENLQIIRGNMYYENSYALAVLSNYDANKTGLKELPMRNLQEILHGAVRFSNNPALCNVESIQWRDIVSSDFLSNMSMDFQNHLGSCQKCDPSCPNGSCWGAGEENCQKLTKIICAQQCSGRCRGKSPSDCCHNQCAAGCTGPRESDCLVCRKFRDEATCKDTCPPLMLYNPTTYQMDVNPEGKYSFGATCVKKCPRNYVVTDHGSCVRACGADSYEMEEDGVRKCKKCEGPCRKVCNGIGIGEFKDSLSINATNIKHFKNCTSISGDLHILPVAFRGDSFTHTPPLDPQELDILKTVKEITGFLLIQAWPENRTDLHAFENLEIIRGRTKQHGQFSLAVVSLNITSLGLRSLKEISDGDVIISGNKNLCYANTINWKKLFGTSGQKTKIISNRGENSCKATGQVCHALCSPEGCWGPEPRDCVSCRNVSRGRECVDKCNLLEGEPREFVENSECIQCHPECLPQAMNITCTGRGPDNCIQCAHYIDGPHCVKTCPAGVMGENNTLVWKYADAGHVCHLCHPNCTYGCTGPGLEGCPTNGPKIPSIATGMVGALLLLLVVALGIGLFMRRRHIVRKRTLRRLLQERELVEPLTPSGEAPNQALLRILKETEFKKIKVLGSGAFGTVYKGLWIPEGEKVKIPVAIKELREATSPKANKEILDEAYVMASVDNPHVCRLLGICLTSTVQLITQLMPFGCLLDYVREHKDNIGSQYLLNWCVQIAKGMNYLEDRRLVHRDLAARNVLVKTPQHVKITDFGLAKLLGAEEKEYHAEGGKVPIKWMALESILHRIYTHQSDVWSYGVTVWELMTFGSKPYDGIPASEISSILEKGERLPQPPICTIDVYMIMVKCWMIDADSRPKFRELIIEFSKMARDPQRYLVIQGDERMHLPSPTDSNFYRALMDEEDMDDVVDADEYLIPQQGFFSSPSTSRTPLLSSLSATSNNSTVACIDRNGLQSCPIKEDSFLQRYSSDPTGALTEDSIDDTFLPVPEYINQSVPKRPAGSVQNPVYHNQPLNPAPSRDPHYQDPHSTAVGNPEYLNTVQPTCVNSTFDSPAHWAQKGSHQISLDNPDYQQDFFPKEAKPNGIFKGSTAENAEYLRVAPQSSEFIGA

[8] = target: Follistatin-related protein 3 (Homo sapiens) (UniProt O95633); assay: compounds binding follistatin-related protein 3 – biochemical, small-molecule microarray, 635 nm fluorescence, primary screen (AID 1105); settings: FSTL3 binding, higher = more signal;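 note: score merges emission near 667 nm and signal to noise per printed spot across three slides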
Follistatin-related protein 3 (Homo sapiens), sequence (O95633 whole entry, looked up): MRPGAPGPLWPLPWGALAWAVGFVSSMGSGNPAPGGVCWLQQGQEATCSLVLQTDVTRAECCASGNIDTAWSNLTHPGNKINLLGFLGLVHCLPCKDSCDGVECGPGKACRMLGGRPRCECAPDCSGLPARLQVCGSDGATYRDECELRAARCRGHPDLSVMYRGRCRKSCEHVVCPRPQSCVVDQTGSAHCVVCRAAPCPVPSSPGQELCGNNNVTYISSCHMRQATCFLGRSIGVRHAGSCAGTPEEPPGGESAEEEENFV

[9] = target: Dickkopf-related protein 1 (Homo sapiens) (UniProt O94907); assay: small molecules binding DKK1 protein – biochemical, small-molecule microarray, 635 nm fluorescence scan, primary screen (AID 1106); settings: higher = more signal;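 note: score merges emission near 667 nm with signal to noise over three replicate slides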
Dickkopf-related protein 1 (Homo sapiens), sequence (O94907 whole entry, looked up): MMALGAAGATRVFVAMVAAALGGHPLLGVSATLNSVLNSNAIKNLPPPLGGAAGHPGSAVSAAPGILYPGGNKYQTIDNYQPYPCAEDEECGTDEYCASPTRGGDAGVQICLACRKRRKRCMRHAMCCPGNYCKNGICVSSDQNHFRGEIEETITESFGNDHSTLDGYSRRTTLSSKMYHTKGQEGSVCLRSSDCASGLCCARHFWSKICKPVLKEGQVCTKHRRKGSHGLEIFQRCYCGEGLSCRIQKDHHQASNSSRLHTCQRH

[10] = tested on: Inhibin beta A chain (activin A); assay: small molecules binding activin A – biochemical, small-molecule microarray, 635 nm fluorescence scan, primary screen (AID 1107); settings: INHBA, higher = more signal;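 note: mouse activin A protein probed at 4.33 µg/mL on printed slides; score merges bound-protein fluorescence near 667 nm with spot signal-to-noise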

Structure (SMILES) | composite z-score [1] | composite z-score [2] | composite z-score [3] | z-score [4] | composite z-score [5] | composite z-score [6] | composite z-score [7] | composite z-score [8] | composite z-score [9] | composite z-score [10]
CC(C)[Si](C#CCCCC#N)(Oc1ccccc1Br)C(C)C | 0.436 | -0.288 | -0.536 | -0.542 (inactive) | 0.361 | 0.693 | 0.216 | 0.58 | -0.108 | 0.32
O=C1NC(=O)C2C1C=CC(C(O)c1ccc(-c3ccccc3)s1)N2Nc1ccc(Cl)cc1Cl (stereo not given) | 1.02 | -0.214 | 0.956 | 0.624 (inactive) | 0.227 | 0.508 | 0.112 | 0.992 | -0.729 | 0.959
NC(=O)[C@@]1(Cc2ccccc2)N=C(c2ccc(OCCCO)cc2)O[C@H]1c1ccccc1 | 0.363 | 0.963 | 1.22 | -1.26 (inactive) | 1.15 | -0.327 | 0.0149 | -0.68 | -0.348 | 0.87
C=C(C(=O)CC[C@H](OC(C)=O)c1ccccc1OCCO)C(C)C | 0.78 | -0.287 | 0.006 | -1.94 (inactive) | 1.28 | -1.29 | -0.803 | -0.226 | -0.284 | -0.139
CCCNC(=O)[C@@H]1c2ccccc2C(=O)N(Cc2ccccc2OC)[C@H]1c1ccc(CO)cc1 | 1.37 | 0.0051 | 0.4 | 0.233 (inactive) | 0.714 | 0.68 | 0.0755 | 0.995 | 0.216 | -0.258
COC(=O)[C@@]1(Cc2ccc(OC)cc2)[C@H]2c3cc(C(=O)N4CCCC4)n(CCSCCO)c3C[C@H]2CN1C(=O)c1ccccc1 | 0.45 | 0.852 | 1.21 | -0.657 (inactive) | 0.556 | 0.541 | 0.0009 | -0.17 | -0.984 | 0.435
CC(C)Cc1ccc(CN2CC[C@@H](N)C2)cc1 | 0.472 | -0.459 | -0.275 | -1.75 (inactive) | -1.16 | -0.727 | -1.06 | -0.431 | -0.444 | 0.419
O=C1OCCC=C[C@H]2OC34C=CCN(c5ccc(Cl)cc5)C(=O)[C@H]3N(CCCO)C(=O)[C@@H]4C12 (stereo not given in full) | -0.41 | -0.227 | 0.0093 | -1.29 (inactive) | 0.0364 | -1.4 | -0.522 | -0.181 | -0.455 | 1.52
COCCOC(=O)N1C(=O)[C@@]2(c3cc(C#CCCO)ccc31)[C@H](c1ccc(OCCO)cc1)N1[C@H](c3ccccc3)[C@H](c3ccccc3)OC(=O)[C@H]1[C@@H]2C(N)=O | 0.923 | 0.0909 | -0.0603 | -1.59 (inactive) | 0.874 | 1.3 | 0.587 | 0.829 | 0.441 | 0.257
COCCOC(=O)N1C(=O)[C@@]2(c3cc(C#CC4=CCCCC4)ccc31)[C@H](c1ccc(OCCO)cc1)N1[C@H](c3ccccc3)[C@H](c3ccccc3)OC(=O)[C@H]1[C@@H]2C(=O)N1CCc2cc(OC)c(OC)cc2C1 | 0.774 | 0.645 | 0.538 | -0.992 (inactive) | 1.09 | 1.3 | 0.707 | 1.39 | 1.13 | 0.942
COCC(=C=CC[C@@H](O)c1ccc(OCCO)cc1)C[C@@H](O)c1ccccn1 | 0.0525 | -0.201 | -0.288 | 0.0733 (inactive) | 0.377 | 0.0621 | 0.0724 | 0.439 | 0.0579 | 1.18
[N-]=[N+]=NCc1ccccc1[C@@H]1OC(c2ccc(OCCCO)cc2)=N[C@]1(CCS(=O)(=O)c1ccccc1)C(=O)N1CCOCC1 | 1.46 | 1.27 | 1.31 | -1.56 (inactive) | 1.04 | 1.12 | 0.117 | 1.07 | -0.242 | 0.933
CC[C@@H]1C=C(C(=O)O)[C@H](c2cccc3ccccc23)N1S(=O)(=O)c1ccc(C)cc1 | 0.819 | 0.0149 | 0.0792 | 0.756 (inactive) | 0.51 | 0.466 | 0.294 | 0.495 | 0.153 | 1.02
Cc1ccc(S[C@]2(C(=O)NCC(C)C)CC(=O)N(Cc3cc(C(F)(F)F)cc(C(F)(F)F)c3)[C@@H]2c2ccc(CO)cc2)cc1 | 0.889 | 0.209 | 0.736 | 0.585 (inactive) | -0.417 | -0.725 | -1.25 | -0.634 | -0.326 | 0.96
C=CC[C@]1(C(N)=O)N=C(c2ccc(OCCCO)cc2)O[C@H]1c1ccccc1 | 1.3 | 0.351 | 1.11 | 0.27 (inactive) | -0.304 | -0.195 | -1.03 | -0.882 | -0.539 | 1.08
COc1ccc(CCNC(=O)[C@@]2(c3ccc([N+](=O)[O-])cc3)CC(=O)N(CC34CC5CC(CC(C5)C3)C4)[C@@H]2c2ccc(CO)cc2I)cc1 | 1.01 | -0.153 | -0.263 | -0.287 (inactive) | 1.15 | 1.04 | 0.233 | 0.861 | 0.424 | -0.444
CC(C)OC(=O)C=C1C[C@@H](c2cccc(Cl)c2)O[C@@H](c2cccc(Cl)c2)O1 | 1.31 | 0.471 | 1.11 | 1.35 (inactive) | 0.31 | 0.651 | -1.18 | -0.901 | -1.42 | 1.24
C=C[C@H](C)[C@@H](OC(=O)Nc1ccc(SC)cc1)c1ccc(O)c2ccccc12 | 1.3 | -0.118 | 0.216 | -0.8 (inactive) | 1.33 | 1.28 | 1.07 | 1.44 | 1.34 | 0.482
COC(=O)[C@H](Cc1ccccc1)N[C@H](/C=C/C1CC1)[C@@H](O)Cc1ccccc1 | -0.111 | -0.351 | 0.327 | -1.16 (inactive) | -0.66 | -1.22 | -0.579 | -0.244 | -0.506 | 0.0419
COCCOC(=O)N1C(=O)[C@@]2(c3ccccc31)[C@H](C(N)=O)[C@H]1C(=O)O[C@H](c3ccccc3)[C@H](c3ccccc3)N1[C@@H]2c1ccc(O)cc1 | 0.784 | -0.566 | 0.481 | -0.726 (inactive) | 0.0392 | -0.0985 | -0.458 | 0.292 | -0.0601 | 0.0565
[N-]=[N+]=Nc1ccccc1C[C@]1(C(=O)N2CCCCC2)COC(c2ccc(OCCCO)cc2)=N1 | -0.315 | 0.149 | 0.89 | -0.806 (inactive) | 1.28 | 1.3 | -0.214 | 0.615 | -0.482 | 1.01
COC(=O)[C@]1(CCC(=O)OC(C)(C)C)N=C(c2ccc(OCCCO)cc2)O[C@@H]1c1ccccc1 | 1.37 | 0.46 | 0.779 | -0.783 (inactive) | -0.361 | -0.495 | -0.754 | -0.577 | -0.563 | -0.0102
C=CCN1C(=O)[C@]2(O[C@H](CCO)[C@@H]([Si](C)(C)c3ccc(OC)cc3)[C@@H]2C)c2cc(N(C=O)c3ccccc3)ccc21 | 0.465 | -0.128 | 0.348 | -2.19 (inactive) | -0.0285 | -0.116 | -0.414 | -0.0666 | -0.113 | 0.407
COc1cc2c(cc1O)C=[N+](Cc1cc3c(cc1Br)OCO3)CC2 | 1.73 | 0.0055 | 0.591 | -0.244 (inactive) | -0.445 | -1.06 | -0.486 | -1.04 | -1.05 | 0.655
COCCCNC(=O)[C@]1(Cc2ccccc2)N=C(c2ccc(OCCCO)cc2)O[C@@H]1c1ccccc1CN=[N+]=[N-] | 1.24 | 1.2 | 1.29 | -0.97 (inactive) | 1.49 | 0.98 | 0.25 | 0.721 | -0.0836 | 0.608
CC(C)(C)OC(=O)CC[C@]1(C(=O)NCCN2CCOCC2)COC(c2ccc(OCCCO)cc2)=N1 | 0.706 | 0.0968 | 0.465 | -0.686 (inactive) | 1.42 | 0.743 | -0.422 | 0.683 | -0.105 | 0.295
